# Columns and labels:
# Assay in all cases: DAPPL (digital affinity profiling via proximity ligation, sequencing); 10 mM Tris-HCl pH 7.5, 50 mM NaCl, 1 mM DTT, 4% glycerol, room temperature, 30 min; GST-TFs on glutathione beads, 16-mer random dsDNA library, 0.1% formaldehyde crosslink after washing; high values mean tight binding
# FLI1 = molecular target: T1, FLI1 (Homo sapiens, UniProt Q01543 1-452); conditions: protein: recombinant; tags: N-terminal GST; dsDNA, one strand shown
# T1 sequence: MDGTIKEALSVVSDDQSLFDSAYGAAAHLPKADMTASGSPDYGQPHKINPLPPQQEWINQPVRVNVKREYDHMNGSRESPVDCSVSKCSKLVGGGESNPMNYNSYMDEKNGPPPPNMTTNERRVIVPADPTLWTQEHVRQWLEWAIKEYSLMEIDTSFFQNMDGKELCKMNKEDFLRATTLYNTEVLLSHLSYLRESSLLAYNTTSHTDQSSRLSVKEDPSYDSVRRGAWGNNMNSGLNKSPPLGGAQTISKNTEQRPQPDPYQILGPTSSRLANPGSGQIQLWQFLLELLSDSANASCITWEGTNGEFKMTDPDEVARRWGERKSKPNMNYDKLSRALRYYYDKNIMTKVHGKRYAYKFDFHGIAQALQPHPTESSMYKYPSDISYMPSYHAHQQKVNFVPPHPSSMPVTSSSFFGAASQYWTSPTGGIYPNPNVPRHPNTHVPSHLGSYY
# In short: (§1)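 In yeast, human transcription factors were expressed with a GST fusion, then pulled down on glutathione beads and given DNA barcodes. Pooled with a tag-only sample, they were exposed to 200 nmole of a 16-mer random double-stranded DNA library (Tris/NaCl/DTT/glycerol buffer, room temperature, 30 min), washed, crosslinked with 0.1% formaldehyde, proximity-ligated using BsaI/T4 ligase for 1 h at 37 °C, PCR-amplified and read on an Illumina NextSeq500. Each hexamer's frequency of reads for a factor, divided by the matching frequency for the tag-only sample, gives the binding signal.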
# ELK1 = molecular target: T2, ELK1 (Homo sapiens, UniProt P19419 1-428); conditions: protein: recombinant; tags: N-terminal GST; dsDNA, one strand shown
# T2 sequence: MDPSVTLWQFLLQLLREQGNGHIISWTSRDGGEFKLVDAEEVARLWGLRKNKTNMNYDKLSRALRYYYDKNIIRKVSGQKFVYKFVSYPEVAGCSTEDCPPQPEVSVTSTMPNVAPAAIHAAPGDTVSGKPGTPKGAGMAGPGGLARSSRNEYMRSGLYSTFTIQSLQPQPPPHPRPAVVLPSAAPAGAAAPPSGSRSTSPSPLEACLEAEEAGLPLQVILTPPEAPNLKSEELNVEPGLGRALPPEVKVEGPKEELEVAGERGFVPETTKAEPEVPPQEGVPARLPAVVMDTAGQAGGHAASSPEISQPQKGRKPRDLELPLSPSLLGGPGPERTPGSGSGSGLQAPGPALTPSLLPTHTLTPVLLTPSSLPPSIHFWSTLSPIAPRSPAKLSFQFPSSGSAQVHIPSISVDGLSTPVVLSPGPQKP
# In short: as §1
# GABPA = molecular target: T3, GABPA (Homo sapiens, UniProt Q06546 1-454); conditions: protein: recombinant; tags: N-terminal GST; dsDNA, one strand shown
# T3 sequence: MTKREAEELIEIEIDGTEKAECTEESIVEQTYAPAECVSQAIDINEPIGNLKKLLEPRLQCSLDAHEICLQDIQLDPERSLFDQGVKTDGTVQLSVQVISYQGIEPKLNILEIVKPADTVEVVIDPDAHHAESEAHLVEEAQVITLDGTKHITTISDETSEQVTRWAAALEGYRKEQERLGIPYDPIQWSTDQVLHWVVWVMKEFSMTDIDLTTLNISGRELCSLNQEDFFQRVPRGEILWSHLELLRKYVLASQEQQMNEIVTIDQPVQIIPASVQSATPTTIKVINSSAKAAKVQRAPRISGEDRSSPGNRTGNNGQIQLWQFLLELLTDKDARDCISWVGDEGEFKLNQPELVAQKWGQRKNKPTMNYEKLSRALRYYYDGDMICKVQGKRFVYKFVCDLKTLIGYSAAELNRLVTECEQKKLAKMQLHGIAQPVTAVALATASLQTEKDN
# In short: as §1
# ERG = molecular target: T4, ERG (Homo sapiens, UniProt P11308 1-479); conditions: protein: recombinant; tags: N-terminal GST; dsDNA, one strand shown
# T4 sequence: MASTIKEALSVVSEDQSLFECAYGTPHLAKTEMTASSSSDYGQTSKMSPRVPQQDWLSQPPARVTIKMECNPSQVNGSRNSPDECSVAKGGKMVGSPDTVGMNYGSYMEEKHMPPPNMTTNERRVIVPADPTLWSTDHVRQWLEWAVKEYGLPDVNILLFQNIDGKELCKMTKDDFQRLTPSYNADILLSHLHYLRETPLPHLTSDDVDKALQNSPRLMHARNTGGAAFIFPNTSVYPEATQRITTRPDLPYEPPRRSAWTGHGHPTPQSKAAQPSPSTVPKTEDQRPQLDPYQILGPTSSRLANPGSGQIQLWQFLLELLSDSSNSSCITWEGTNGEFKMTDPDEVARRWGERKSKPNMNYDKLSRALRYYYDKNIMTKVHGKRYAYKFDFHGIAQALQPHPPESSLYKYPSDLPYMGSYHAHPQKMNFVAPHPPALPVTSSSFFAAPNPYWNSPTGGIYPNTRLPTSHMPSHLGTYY
# In short: as §1
# ELF1 = ELF1 (Homo sapiens, UniProt P32519 1-619); conditions: protein: recombinant; tags: N-terminal GST; dsDNA, one strand shown
# In short: as §1
# EHF = molecular target: T5, EHF (Homo sapiens, UniProt Q9NZC4 1-300); conditions: protein: recombinant; tags: N-terminal GST; dsDNA, one strand shown
# T5 sequence: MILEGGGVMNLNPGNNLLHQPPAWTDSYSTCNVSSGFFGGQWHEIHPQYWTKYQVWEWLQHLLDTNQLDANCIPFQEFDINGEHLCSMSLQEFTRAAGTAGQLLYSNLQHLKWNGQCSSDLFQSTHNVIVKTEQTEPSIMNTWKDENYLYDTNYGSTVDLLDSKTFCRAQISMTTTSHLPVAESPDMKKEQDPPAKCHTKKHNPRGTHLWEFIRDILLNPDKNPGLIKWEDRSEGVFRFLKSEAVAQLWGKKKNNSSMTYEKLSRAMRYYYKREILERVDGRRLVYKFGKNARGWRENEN
# In short: as §1
# SPI1 = SPI1 (Homo sapiens, UniProt P17947 1-270); conditions: protein: recombinant; tags: N-terminal GST; dsDNA, one strand shown
# In short: as §1
# SPIB = SPIB (Homo sapiens, UniProt Q01892 1-262); conditions: protein: recombinant; tags: N-terminal GST; dsDNA, one strand shown
# In short: as §1
# ELK3 = molecular target: T6, ELK3 (Homo sapiens, UniProt P41970 1-407); conditions: protein: recombinant; tags: N-terminal GST; dsDNA, one strand shown
# T6 sequence: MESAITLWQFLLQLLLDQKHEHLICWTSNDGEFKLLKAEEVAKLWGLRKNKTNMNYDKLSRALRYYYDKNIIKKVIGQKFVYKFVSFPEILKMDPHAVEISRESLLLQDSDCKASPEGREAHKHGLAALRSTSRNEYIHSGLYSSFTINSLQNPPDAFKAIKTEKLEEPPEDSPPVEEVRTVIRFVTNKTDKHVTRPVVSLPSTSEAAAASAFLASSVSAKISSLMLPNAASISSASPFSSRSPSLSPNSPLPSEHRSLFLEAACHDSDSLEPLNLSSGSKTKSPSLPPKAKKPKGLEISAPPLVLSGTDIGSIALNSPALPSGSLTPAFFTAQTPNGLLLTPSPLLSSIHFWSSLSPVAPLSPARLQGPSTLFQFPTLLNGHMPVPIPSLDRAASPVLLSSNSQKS
# In short: as §1
# FEV = molecular target: T7, FEV (Homo sapiens, UniProt Q99581 1-238); conditions: protein: recombinant; tags: N-terminal GST; dsDNA, one strand shown
# T7 sequence: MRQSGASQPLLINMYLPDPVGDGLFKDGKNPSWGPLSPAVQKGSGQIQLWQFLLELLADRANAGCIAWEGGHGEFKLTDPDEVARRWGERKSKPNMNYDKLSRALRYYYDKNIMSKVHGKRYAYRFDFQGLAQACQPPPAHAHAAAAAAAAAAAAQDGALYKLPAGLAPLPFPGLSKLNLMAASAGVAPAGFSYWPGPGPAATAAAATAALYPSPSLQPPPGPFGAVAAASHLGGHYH
# In short: as §1
# ETV5 = ETV5 (Homo sapiens, UniProt P41161 1-510); conditions: protein: recombinant; tags: N-terminal GST; dsDNA, one strand shown
# In short: as §1
# HSF1 = HSF1 (Homo sapiens, UniProt Q00613 1-529); conditions: protein: recombinant; tags: N-terminal GST; chain copies: 3; dsDNA, one strand shown
# In short: as §1
# SPIC = molecular target: T8, SPIC (Homo sapiens, UniProt Q8N5J4 1-248); conditions: protein: recombinant; tags: N-terminal GST; dsDNA, one strand shown
# T8 sequence: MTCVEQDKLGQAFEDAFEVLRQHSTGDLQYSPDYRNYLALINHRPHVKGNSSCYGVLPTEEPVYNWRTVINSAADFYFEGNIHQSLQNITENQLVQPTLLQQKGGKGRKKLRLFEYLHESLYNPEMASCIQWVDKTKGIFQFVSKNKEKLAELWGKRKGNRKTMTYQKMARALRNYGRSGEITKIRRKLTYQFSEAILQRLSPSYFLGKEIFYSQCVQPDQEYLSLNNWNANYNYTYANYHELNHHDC
# In short: as §1
# ELF4 = ELF4 (Homo sapiens, UniProt Q99607 1-663); conditions: protein: recombinant; tags: N-terminal GST; dsDNA, one strand shown
# In short: as §1
# ELK4 = molecular target: T9, ELK4 (Homo sapiens, UniProt P28324-2 1-405); conditions: protein: recombinant; tags: N-terminal GST; dsDNA, one strand shown
# T9 sequence: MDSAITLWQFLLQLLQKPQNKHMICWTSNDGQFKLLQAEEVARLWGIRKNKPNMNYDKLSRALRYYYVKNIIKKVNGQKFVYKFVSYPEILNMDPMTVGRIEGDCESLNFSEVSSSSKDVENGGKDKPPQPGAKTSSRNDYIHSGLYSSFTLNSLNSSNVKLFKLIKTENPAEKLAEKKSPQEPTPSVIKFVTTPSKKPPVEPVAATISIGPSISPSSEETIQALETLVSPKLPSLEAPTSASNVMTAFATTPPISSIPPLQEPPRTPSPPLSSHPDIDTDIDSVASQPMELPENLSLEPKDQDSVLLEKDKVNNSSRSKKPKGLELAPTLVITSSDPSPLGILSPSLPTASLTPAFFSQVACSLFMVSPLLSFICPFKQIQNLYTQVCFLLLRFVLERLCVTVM
# In short: as §1
# ETV2 = molecular target: T10, ETV2 (Homo sapiens, UniProt O00321 1-342); conditions: protein: recombinant; tags: N-terminal GST; dsDNA, one strand shown
# T10 sequence: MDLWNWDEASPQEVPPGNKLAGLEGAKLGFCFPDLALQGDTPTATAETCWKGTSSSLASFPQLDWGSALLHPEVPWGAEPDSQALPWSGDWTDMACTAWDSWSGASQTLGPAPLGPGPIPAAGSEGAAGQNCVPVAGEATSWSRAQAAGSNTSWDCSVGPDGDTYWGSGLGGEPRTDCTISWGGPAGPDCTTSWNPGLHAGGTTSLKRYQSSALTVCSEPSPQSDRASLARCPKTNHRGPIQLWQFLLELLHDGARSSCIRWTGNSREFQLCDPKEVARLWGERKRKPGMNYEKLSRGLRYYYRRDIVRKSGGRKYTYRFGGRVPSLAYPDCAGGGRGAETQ
# In short: as §1
# ELF3 = molecular target: T11, ELF3 (Homo sapiens, UniProt P78545 1-371); conditions: protein: recombinant; tags: N-terminal GST; dsDNA, one strand shown
# T11 sequence: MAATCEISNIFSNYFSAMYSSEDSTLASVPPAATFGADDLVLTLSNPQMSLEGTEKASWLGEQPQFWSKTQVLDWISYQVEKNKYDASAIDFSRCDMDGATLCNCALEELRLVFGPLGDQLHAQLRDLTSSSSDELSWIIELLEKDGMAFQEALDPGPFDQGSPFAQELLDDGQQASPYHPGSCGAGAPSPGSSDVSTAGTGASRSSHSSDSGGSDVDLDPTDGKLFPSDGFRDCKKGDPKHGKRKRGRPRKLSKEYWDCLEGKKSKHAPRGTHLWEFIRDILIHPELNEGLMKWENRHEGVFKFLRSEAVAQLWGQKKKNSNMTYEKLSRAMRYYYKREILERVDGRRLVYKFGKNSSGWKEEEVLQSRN
# In short: as §1
# ETV1 = ETV1 (Homo sapiens, UniProt P50549 1-477); conditions: protein: recombinant; tags: N-terminal GST; dsDNA, one strand shown
# In short: as §1
# Chain of SPIB (Q01892 whole entry): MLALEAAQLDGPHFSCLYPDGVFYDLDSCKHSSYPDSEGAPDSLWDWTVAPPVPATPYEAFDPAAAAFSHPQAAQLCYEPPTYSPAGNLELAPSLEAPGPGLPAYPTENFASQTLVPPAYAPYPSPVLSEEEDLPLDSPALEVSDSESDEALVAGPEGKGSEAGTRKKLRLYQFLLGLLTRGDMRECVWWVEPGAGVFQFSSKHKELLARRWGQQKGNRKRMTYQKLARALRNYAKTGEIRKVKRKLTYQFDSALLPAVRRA
# Chain of ELF1 (P32519 whole entry): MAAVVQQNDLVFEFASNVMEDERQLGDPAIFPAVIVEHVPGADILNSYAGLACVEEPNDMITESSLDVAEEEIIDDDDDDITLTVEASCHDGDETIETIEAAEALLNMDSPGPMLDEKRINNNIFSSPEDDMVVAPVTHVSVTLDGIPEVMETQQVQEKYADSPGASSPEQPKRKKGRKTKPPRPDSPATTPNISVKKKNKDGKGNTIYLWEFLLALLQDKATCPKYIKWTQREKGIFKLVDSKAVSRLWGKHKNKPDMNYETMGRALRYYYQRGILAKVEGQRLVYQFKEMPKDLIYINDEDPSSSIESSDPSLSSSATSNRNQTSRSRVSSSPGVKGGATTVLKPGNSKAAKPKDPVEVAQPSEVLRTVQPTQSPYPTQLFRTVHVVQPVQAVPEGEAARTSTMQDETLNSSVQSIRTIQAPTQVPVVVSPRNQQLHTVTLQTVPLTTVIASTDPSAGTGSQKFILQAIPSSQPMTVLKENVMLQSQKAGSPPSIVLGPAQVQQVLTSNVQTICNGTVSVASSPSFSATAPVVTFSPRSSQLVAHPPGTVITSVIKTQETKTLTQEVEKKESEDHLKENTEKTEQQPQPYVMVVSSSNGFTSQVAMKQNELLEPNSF
# Chain of ELF4 (Q99607 whole entry): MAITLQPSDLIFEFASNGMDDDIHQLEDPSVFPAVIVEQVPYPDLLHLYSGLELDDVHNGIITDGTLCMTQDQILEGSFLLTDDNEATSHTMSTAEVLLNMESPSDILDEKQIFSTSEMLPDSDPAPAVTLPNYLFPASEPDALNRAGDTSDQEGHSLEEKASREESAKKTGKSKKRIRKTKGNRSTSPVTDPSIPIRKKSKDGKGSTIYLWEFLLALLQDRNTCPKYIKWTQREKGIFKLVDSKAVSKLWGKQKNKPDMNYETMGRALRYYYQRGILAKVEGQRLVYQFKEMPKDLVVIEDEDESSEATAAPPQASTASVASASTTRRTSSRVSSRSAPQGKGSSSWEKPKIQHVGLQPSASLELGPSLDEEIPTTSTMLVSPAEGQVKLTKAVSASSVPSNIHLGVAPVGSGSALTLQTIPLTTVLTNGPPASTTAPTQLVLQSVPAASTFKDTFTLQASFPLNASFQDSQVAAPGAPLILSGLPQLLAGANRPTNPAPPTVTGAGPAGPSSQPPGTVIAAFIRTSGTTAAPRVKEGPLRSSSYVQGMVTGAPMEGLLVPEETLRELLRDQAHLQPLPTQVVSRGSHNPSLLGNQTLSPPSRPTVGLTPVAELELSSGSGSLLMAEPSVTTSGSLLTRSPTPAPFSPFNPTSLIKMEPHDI
# Chain of HSF1 (Q00613 whole entry): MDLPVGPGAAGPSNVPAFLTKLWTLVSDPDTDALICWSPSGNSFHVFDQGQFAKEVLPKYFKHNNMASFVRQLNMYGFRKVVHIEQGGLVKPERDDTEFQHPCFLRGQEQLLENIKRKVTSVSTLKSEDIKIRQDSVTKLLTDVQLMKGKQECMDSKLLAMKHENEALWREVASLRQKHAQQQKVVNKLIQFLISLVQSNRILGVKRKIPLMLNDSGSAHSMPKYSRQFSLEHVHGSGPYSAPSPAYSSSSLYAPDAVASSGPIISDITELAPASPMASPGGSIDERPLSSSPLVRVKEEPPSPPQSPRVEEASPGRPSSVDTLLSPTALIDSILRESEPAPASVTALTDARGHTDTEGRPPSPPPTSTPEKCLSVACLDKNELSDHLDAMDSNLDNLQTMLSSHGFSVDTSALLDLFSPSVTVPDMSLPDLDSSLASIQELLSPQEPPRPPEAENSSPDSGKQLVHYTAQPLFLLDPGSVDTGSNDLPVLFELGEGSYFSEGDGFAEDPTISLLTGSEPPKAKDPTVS
# Chain of ETV1 (P50549 whole entry): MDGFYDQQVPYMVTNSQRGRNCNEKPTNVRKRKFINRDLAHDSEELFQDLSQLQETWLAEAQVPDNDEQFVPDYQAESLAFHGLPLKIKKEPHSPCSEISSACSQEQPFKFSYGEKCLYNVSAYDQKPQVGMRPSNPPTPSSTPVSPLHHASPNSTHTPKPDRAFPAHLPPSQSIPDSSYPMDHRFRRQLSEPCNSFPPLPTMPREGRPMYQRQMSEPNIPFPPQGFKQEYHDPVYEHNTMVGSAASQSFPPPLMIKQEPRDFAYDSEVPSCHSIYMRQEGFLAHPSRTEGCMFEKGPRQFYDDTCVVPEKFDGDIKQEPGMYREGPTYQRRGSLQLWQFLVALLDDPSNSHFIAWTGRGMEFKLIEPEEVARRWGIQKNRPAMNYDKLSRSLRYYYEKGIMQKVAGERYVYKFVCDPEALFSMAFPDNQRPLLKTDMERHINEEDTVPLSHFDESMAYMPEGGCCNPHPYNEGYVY
# Chain of ETV5 (P41161 whole entry): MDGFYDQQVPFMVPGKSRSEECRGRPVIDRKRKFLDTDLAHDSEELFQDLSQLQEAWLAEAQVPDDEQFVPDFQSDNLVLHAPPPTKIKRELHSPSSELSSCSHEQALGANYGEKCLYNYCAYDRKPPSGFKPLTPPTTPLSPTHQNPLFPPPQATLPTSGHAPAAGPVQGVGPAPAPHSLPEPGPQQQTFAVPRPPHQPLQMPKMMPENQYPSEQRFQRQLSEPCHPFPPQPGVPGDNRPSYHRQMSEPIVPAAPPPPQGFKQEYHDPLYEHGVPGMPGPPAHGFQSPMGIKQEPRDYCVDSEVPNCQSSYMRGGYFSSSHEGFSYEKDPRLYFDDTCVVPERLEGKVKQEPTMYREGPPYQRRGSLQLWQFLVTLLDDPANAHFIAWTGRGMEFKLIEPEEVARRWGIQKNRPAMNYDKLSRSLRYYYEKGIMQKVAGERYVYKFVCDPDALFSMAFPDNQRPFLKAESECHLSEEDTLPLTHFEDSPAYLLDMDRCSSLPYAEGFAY
sequence,measurement,setting,value
GATGCC,binding signal,FLI1,"1.45 fold enrichment (6-mer frequency, TF over GST control)"
same,binding signal,ELK1,"1.36 fold enrichment (6-mer frequency, TF over GST control)"
same,binding signal,GABPA,"1.38 fold enrichment (6-mer frequency, TF over GST control)"
same,binding signal,ERG,"1.41 fold enrichment (6-mer frequency, TF over GST control)"
same,binding signal,ELF1,"1.32 fold enrichment (6-mer frequency, TF over GST control)"
same,binding signal,EHF,"1.41 fold enrichment (6-mer frequency, TF over GST control)"
same,binding signal,SPI1,"1.35 fold enrichment (6-mer frequency, TF over GST control)"
same,binding signal,SPIB,"1.26 fold enrichment (6-mer frequency, TF over GST control)"
same,binding signal,ELK3,"1.38 fold enrichment (6-mer frequency, TF over GST control)"
same,binding signal,FEV,"1.41 fold enrichment (6-mer frequency, TF over GST control)"
same,binding signal,ETV5,"1.46 fold enrichment (6-mer frequency, TF over GST control)"
same,binding signal,HSF1,"1.08 fold enrichment (6-mer frequency, TF over GST control)"
same,binding signal,SPIC,"1.22 fold enrichment (6-mer frequency, TF over GST control)"
same,binding signal,ELF4,"1.31 fold enrichment (6-mer frequency, TF over GST control)"
same,binding signal,ELK4,"1.42 fold enrichment (6-mer frequency, TF over GST control)"
same,binding signal,ETV2,"1.28 fold enrichment (6-mer frequency, TF over GST control)"
same,binding signal,ELF3,"1.4 fold enrichment (6-mer frequency, TF over GST control)"
same,binding signal,ETV1,"1.36 fold enrichment (6-mer frequency, TF over GST control)"

# — article PMC7862700, “An all-to-all approach to the identification of sequence-specific readers for epigenetic DNA modifications on cytosine”
